Our source for the growth inhibition values is PubChem BioAssay (NCI).

A short description of experiment [1]: NCI Yeast Anticancer Drug Screen. Data for the rad50 strain (AID 155).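 Further: 0% = growth of vehicle-only cultures of the same strain.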 The following applies: S. cerevisiae rad50 strain growth inhibition; at 50.0 µM; active compounds read high. The procedure, abridged: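 Compounds were tested on a yeast strain with an engineered DNA damage repair alteration; the reported value is growth inhibition normalised to vehicle treatment.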

Experiment [2] is described as follows: NCI Yeast Anticancer Drug Screen. Data for the mec2-1 strain (AID 157). Conditions: S. cerevisiae mec2-1 strain, at 50.0 µM, active compounds read high. The procedure, abridged: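 Growth inhibition is read against vehicle-treated controls after compound exposure of the mec2-1 yeast strain, which is defective in DNA damage repair or cell cycle control.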
Experiment [3] can be described thus: NCI Yeast Anticancer Drug Screen. Data for the sgs1 mgt1 strain (AID 161).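 Further: 0% = growth of cultures given vehicle only.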 The following applies: S. cerevisiae sgs1 mgt1 strain, at 50.0 µM, active compounds read high. The essentials:
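Percent growth inhibition was derived by comparing compound-exposed mutant yeast with vehicle-exposed cultures. The strain carries alterations in DNA damage repair.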

A short description of experiment [4]: NCI Yeast Anticancer Drug Screen. Data for the cln2 rad14 strain (AID 165).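 Further: 0% = growth equal to vehicle treated cultures.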 Conditions: S. cerevisiae cln2 rad14 strain, at 50.0 µM, active compounds read high. The procedure, abridged: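 Growth inhibition, relative to vehicle-treated controls, is the read-out. The test organism is a yeast strain with defined genetic alterations, cln2 rad14.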
Experiment [5] can be described thus: NCI Yeast Anticancer Drug Screen. Data for the bub3 strain (AID 167). Conditions: S. cerevisiae bub3 mutant strain, at 50.0 µM, active compounds read high. The essentials: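 Growth of a checkpoint-deficient yeast mutant is measured after compound exposure. Values represent inhibition relative to vehicle.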
Experiment [6] is described as follows: NCI Yeast Anticancer Drug Screen. Data for the mlh1 rad18 strain (AID 175). The following applies: S. cerevisiae mlh1 rad18 strain growth inhibition; at 50.0 µM; active compounds read high. The procedure, abridged: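 Cells of a genetically altered yeast strain, deficient in DNA damage repair, were treated with compound. Their growth was then compared with that of vehicle-treated cultures to give inhibition.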

“And” between values parts separate entries of the source, which are not always exact repeats. Equal values may be shown once. The panel holds about 79,000 compounds, 15% with a hit somewhere; the sample as a whole holds those more often. Values without a mark were called inactive. The source made the active and inactive calls. No stated cut-off is given here; in the data, active means growth inhibition above about 70%; inactive means the rest.

Consider `Cc1nnc2cc3ccccc3cn12`, for which the growth inhibition in experiment [1] was 21%; in experiment [2], 9.45%; in experiment [3] it was 26.4%; in experiment [4], 9.45%; in experiment [5], 21.9%; in experiment [6], 18.1%.
As for `[Ni+2].[O-]c1ccc(Cl)cc1C=NCc1ccccn1.[O-]c1ccc(Cl)cc1C=NCc1ccccn1`, the growth inhibition is 94.3% (active) in experiment [1]; 96.7% (active) in experiment [2]; 97.5% (active) in experiment [3]; 86.9% (active) in experiment [4]; 96.5% (active) in experiment [5]; 97.5% (active) in experiment [6].
Take `CCOP(=S)(OCC)OCC1OC(OC)C2OC(C)(C)OC12` (stereo not drawn): the growth inhibition in experiment [1] was -26.2%; in experiment [2], 1.9%; in experiment [3], -2.45%; in experiment [4], -35.4%; in experiment [5], 11.8%; in experiment [6], 4.4%.
Regarding `N#CCc1ccccc1`, the growth inhibition was 8.5% and -45.5% in experiment [1]; 17.6% and 3.2% in experiment [2]; -7.35% and -21.4% in experiment [3]; 13.7% and 5.6% in experiment [4]; 15.4% and -1.05% in experiment [5]; 4.85% and -6.65% in experiment [6].
On to `CCOP(=O)(OCC)/C(C#N)=C/c1ccccc1OC`, for which the growth inhibition in experiment [1] is 40.5%; in experiment [2], -1.3%; in experiment [3], 0.15%; in experiment [4] it was -4.65%; in experiment [5], -14.8%; in experiment [6], 27.6%.
On to `COC1C(=[N+]=[N-])C(=O)NC(=O)N1C` (stereo not drawn), for which the growth inhibition in experiment [1] is 21%; in experiment [2], -3.4%; in experiment [3], 34.9%; in experiment [4] it was -7.65%; in experiment [5], 20.3%; in experiment [6] it was 20.5%.
For `N/N=C(\N)c1nn[nH]n1`, the growth inhibition in experiment [1] was -9.55%; in experiment [2], -12.4%; in experiment [3] it was -12.7%; in experiment [4], -6.05%; in experiment [5], 12.9%; in experiment [6], -11.9%.
As to `CCCCN=C=S`, the growth inhibition is 45.7% in experiment [1]; -11.7% in experiment [2]; 21.8% in experiment [3]; 5.15% in experiment [4]; -3.8% in experiment [5]; 19% in experiment [6].
With `COc1ccc(C=C2C(=O)NC(=O)NC2=O)cc1OC`, the growth inhibition in experiment [1] is 10.7%; in experiment [2] it was -0.6%; in experiment [3] it was 22.2%; in experiment [4] it was 8.8%; in experiment [5], -11.8%; in experiment [6], 23.9%.
Turning to `CN(C)C(=O)Oc1c(Cl)cc(S(=O)(=O)F)cc1Cl`, the growth inhibition in experiment [1] is 26.4%; in experiment [2], 0.8%; in experiment [3] it was 12.7%; in experiment [4], 12.8%; in experiment [5], 2.65%; in experiment [6], 12.4%.
As to `Nc1c(S(=O)(=O)O)cc(Nc2ccc(S(=O)(=O)O)c(Nc3nc(Cl)nc(Cl)n3)c2)c2c1C(=O)c1ccccc1C2=O`, the growth inhibition was -14.3% in experiment [1]; -31.8% in experiment [2]; -27.4% in experiment [3]; -14.3% in experiment [4]; -32.7% in experiment [5]; -37.9% in experiment [6].
For `CN(C)c1cc(C(C)(C)C)nc(C(C)(C)C)c1`, the growth inhibition is 7.65% and 3% in experiment [1]; -1.1% and -1.8% in experiment [2]; 8.6% and 5.1% in experiment [3]; 1.25% and -5.95% in experiment [4]; 0.3% and -4.75% in experiment [5]; 9.05% and 10.4% in experiment [6].
In the case of `CN(C)CCSC(c1ccccc1)c1ccc(Br)cc1` (stereo not drawn), the growth inhibition in experiment [1] was 32.5%; in experiment [2], 20.1%; in experiment [3], 52.4%; in experiment [4] it was 58.6%; in experiment [5], 34.4%; in experiment [6], 62.2%.
With `OCC1C(/C=C/c2ccoc2)ON2CCCC12` (stereo not drawn), the growth inhibition in experiment [1] is -16.6%; in experiment [2] it was -0.5%; in experiment [3], -8.05%; in experiment [4], 26.6%; in experiment [5], 18.1%; in experiment [6], -27.6%.
Turning to `CN1C(=O)CC(=O)N(C)P1(=O)Oc1ccccc1`, the growth inhibition in experiment [1] is -6%; in experiment [2], 3.25%; in experiment [3], 14%; in experiment [4], -1.6%; in experiment [5] it was -1.7%; in experiment [6] it was 4.15%.
Regarding `C#CC1(O)CCCCCC1`, the growth inhibition is 11.6% in experiment [1]; 3.45% in experiment [2]; -7.55% in experiment [3]; 8.55% in experiment [4]; 12.4% in experiment [5]; 6.8% in experiment [6].
As for `CCCCN1CCC2(CC1)C(=O)NC(=S)NC2=O`, the growth inhibition in experiment [1] was -12.4%; in experiment [2], -2.5%; in experiment [3], -3.65%; in experiment [4], 4.65%; in experiment [5], 6.25%; in experiment [6] it was -22.3%.
In the case of `C=C(C)C(=O)OCC12CCC(C)=CC1OC1C(=O)C(OC(=O)C(=C)C)C2(C)C12CO2` (stereo not drawn), the growth inhibition in experiment [1] is 8.55%; in experiment [2], 19.9%; in experiment [3], -1.15%; in experiment [4], 2.75%; in experiment [5] it was -10.1%; in experiment [6] it was -34%.
